# Laboratory results: PubChem BioAssay (Tox21)
# Values without a mark were called inactive. Results filed as inconclusive are left out. Where a call stands in place of a potency, no number is given. Active and inactive are the calls of the source. Unless noted, the call rests on the fitted dose curve; in most records, active means well fitted curve in the direction sought with a large enough effect in the repeat runs; inconclusive means weak or mixed curves; inactive means no such curve, though single readings can be large; an effect the other way counts as inactive or inconclusive.
# Experiments:
# [1] = qHTS assay for small molecule agonists of the p53 signaling pathway (AID 651631; calls by dose curve; further: nearly all actives have a fitted effect of over 15% in size; further: potency means the concentration at half of the fitted maximal effect)
# Method in brief: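 Agonist mode screen using a stably integrated beta-lactamase gene under p53 response elements in HCT-116 cells. Compound exposure lasts 16 h at 37 °C; fluorescence intensity is measured following 2 h FRET substrate loading.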
# [2] = qHTS assay for small molecules that induce genotoxicity in human embryonic kidney cells expressing luciferase-tagged ATAD5 (AID 651632); further: nearly all actives have a fitted effect of over 15% in size
# Method in brief: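 Concentration-response screen for ATAD5 upregulation in HEK293T luciferase reporter cells; 16 hr treatment at 37C, then luminescence after 30 min with Amplite at room temperature.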
# [3] = qHTS assay for small molecule agonists of the p53 signaling pathway - cell viability (AID 651633; calls by dose curve; further: nearly all actives have a fitted effect of over 30% in size; further: potency means the concentration at half of the fitted maximal effect)
# Method in brief: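 Viability counter-read: CellTiter-Glo luminescence (30 min, room temperature) in the same p53RE-bla plates. These plates had been exposed to compounds for 16 h at 37 C.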
# [4] = qHTS assay for small molecules that induce genotoxicity in human embryonic kidney cells expressing luciferase-tagged ATAD5 - cell viability (AID 651634; calls by dose curve; further: nearly all actives have a fitted effect of over 25% in size; further: potency means the concentration at half of the fitted maximal effect)
# Method in brief: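 15.5 hr compound or vehicle exposure of HEK293T cells expressing luciferase-tagged ATAD5 at 37C; live-cell protease activity is read by fluorescence after 30 min of CellTiter-Fluor.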
# [5] = qHTS assay for small molecule disruptors of the mitochondrial membrane potential - cell viability (AID 720634; calls by dose curve;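 further: human HepG2 liver cancer cells; series mostly up to about 83 µM; nearly all actives have a fitted effect of over 20% in size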)
# Method in brief: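 In this qHTS format, HepG2 cells plated overnight were pinned with compound, incubated 1 hr, and assayed for ATP luminescence with CellTiter-Glo after m-MPI dye addition.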
# [6] = qHTS assay for small molecule disruptors of the mitochondrial membrane potential (AID 720635)
# Method in brief: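 Mitochondrial membrane potential tracked with Mito-MPS dye, red aggregates (ex 540/em 590 nm) against green monomers (ex 490/em 535 nm). Compound treatment 1 hr at 37C, dye 30 min in HepG2.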
# [7] = qHTS assay to test for compound auto fluorescence at 535 nm (green) in HepG2 cells (AID 720675)
# [8] = qHTS assay to test for compound auto fluorescence at 460 nm (blue) in HEK293 cells (AID 720678)
# Method in brief: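 Intrinsic compound fluorescence is recorded in live HEK293 cultures after overnight incubation at 37C, 5% CO2, using excitation 405 nm and emission 460 nm. Values are referenced to triamterene.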
# [9] = qHTS assay to test for compound auto fluorescence at 590 nm (red) in HEK293 cells (AID 720679)
# Method in brief: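 Red autofluorescence, HEK293 cells: 2,000 cells/well; attach 4-5 hr 37C; add 23 nL cpd or DMSO; incubate o/n 37C 5% CO2; read Ex540/Em590; Rose Bengal sodium reference.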
# [10] = qHTS assay to test for compound auto fluorescence at 535 nm (green) in HEK293 cells (AID 720680)
# [11] = qHTS assay to test for compound auto fluorescence at 460 nm (blue) in HEK293 cell free culture (AID 720681)
# Method in brief: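 Blue fluorescence (Ex 405/Em 460 nm, triamterene-equivalent) was read immediately after pin transfer of compound or DMSO into medium (DMEM, 10% FBS) without cells.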
# [12] = qHTS assay to test for compound auto fluorescence at 535 nm (green) in HEK293 cell free culture (AID 720682)
# Method in brief: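 No cells present: wells hold DMEM supplemented with 10% FBS, into which compound or vehicle is pinned. Green emission is then recorded (485 nm excitation, 535 nm emission) and scaled to fluorescein.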
# [13] = qHTS assay to test for compound auto fluorescence at 590 nm (red) in HEK293 cell free culture (AID 720683)
# Method in brief: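 Red-channel autofluorescence of compounds in culture medium (DMEM, 10% FBS), no cells, measured at 540/590 nm. Rose Bengal sodium is the reference fluorophore for equivalence.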
# [14] = qHTS assay to test for compound auto fluorescence at 590 nm (red) in HepG2 cell free culture (AID 720684)
# Method in brief: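 Cell-free; medium MEM + 10% FBS; compound or DMSO added by pintool; read Ex 540/Em 590 nm; Rose Bengal sodium as red reference fluorophore.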
# [15] = qHTS assay to test for compound auto fluorescence at 460 nm (blue) in HepG2 cell free culture (AID 720685)
# Method in brief: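 Cell-free plates of MEM plus 10% FBS received 23 nL compound or DMSO vehicle; blue-channel (405/460 nm) intensity scored against triamterene as reference fluorophore.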
# [16] = qHTS assay to test for compound auto fluorescence at 535 nm (green) in HepG2 cell free culture (AID 720686)
# [17] = qHTS assay to test for compound auto fluorescence at 460 nm (blue) in HepG2 cells (AID 720687)
# Method in brief: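 Blue-channel autofluorescence (Ex/Em 405/460 nm, triamterene-equivalent) was measured after 1 hr compound exposure at 37 C, 5% CO2. Cells were HepG2, plated overnight at 37 C in MEM plus 10% FBS.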
# [18] = molecular target: Glucocorticoid receptor (Homo sapiens) (UniProt P04150); experiment: qHTS assay to identify small molecule agonists of the glucocorticoid receptor (GR) signaling pathway (AID 720691; active means well fitted activation curve with a large enough effect in the signal ratio in the repeat runs, not every such curve was filed as active; the % refers to the signal ratio)
# Sequence of Glucocorticoid receptor (Homo sapiens) (P04150 whole entry, looked up): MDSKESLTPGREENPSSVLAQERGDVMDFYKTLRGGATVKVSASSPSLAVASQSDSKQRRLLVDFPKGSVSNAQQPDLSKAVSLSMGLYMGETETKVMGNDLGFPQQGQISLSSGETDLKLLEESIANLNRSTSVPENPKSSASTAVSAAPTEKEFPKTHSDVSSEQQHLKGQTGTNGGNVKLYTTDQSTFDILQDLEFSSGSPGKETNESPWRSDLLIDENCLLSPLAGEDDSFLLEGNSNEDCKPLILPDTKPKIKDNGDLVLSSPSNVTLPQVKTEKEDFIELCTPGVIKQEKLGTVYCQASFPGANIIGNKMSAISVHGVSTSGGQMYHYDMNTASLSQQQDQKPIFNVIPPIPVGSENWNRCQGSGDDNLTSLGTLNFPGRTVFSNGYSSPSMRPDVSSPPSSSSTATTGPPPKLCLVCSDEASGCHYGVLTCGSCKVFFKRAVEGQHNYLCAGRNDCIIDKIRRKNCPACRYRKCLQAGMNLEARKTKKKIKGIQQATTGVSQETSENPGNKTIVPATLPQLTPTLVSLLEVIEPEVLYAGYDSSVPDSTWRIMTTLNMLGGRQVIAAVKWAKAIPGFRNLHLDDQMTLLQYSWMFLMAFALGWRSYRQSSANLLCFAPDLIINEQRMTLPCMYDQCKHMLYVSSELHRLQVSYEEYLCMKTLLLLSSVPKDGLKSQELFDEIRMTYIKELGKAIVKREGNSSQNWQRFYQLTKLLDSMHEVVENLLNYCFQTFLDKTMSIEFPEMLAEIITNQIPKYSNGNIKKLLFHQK
# Method in brief: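 Measures GR pathway activation through a GRE-beta-lactamase reporter stably integrated in HeLa cells, with 18 h compound treatment at 37 C and fluorescence detection using a FRET substrate.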
# [19] = molecular target: Glucocorticoid receptor (Homo sapiens) (UniProt P04150); experiment: qHTS assay to identify small molecule antagonists of the glucocorticoid receptor (GR) signaling pathway (AID 720692; active means well fitted inhibition curve with a large enough effect in the signal ratio in the repeat runs, not every such curve was filed as active; the % refers to the signal ratio)
# Method in brief: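 Tox21 10K library screened in concentration-response for blockade of dexamethasone (5 nM final)-induced GRE-bla reporter activity in HeLa cells; 18 h treatment, fluorescence read.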
# [20] = qHTS assay to test for compound auto fluorescence at 590 nm (red) in HepG2 cells (AID 720674)
# Method in brief: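 We screened compounds on adherent HepG2 cells, incubating them for an hour at 37 C in 5% CO2 before reading emission at 590 nm under 540 nm excitation; values reflect equivalence to Rose Bengal sodium fluorescence.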
smiles,measurement,setting,value
CCCC(=O)C(=O)O,Potency,[1],inactive
same,Potency,[2],inactive
same,Potency,[3],inactive
same,Potency,[4],inactive
same,Potency,[5],inactive
same,Potency,[6],inactive
same,outcome,[7],inactive
same,Potency,[8],inactive
same,outcome,[9],inactive
same,outcome,[10],inactive
same,Potency,[11],inactive
same,outcome,[12],inactive
same,outcome,[13],inactive
same,outcome,[14],inactive
same,Potency,[15],inactive
same,outcome,[16],inactive
same,Potency,[17],inactive
same,Potency,[18],inactive
same,Potency,[19],inactive
COc1ccccc1Oc1c(NS(=O)(=O)c2ccc(C(C)(C)C)cc2)nc(-c2ncccn2)nc1OCCO,Potency,[1],inactive
same,Potency,[2],inactive
same,Potency,[3],inactive
same,Potency,[4],inactive
same,Potency,[5],inactive
same,outcome,[20],inactive
same,outcome,[7],inactive
same,Potency,[8],inactive
same,outcome,[9],inactive
same,outcome,[10],inactive
same,outcome,[12],inactive
same,outcome,[13],inactive
same,outcome,[14],inactive
same,Potency,[15],inactive
same,outcome,[16],inactive
same,Potency,[17],inactive
same,Potency,[19],inactive
C(=C\c1ccccc1)/c1ccccc1,Potency,[1],inactive
same,Potency,[2],inactive
same,Potency,[3],inactive
same,Potency,[4],inactive
same,Potency,[5],inactive
same,outcome,[20],inactive
same,outcome,[7],inactive
same,Potency,[8],inactive
same,outcome,[9],inactive
same,outcome,[10],inactive
same,Potency,[11],inactive
same,outcome,[12],inactive
same,outcome,[13],inactive
same,outcome,[14],inactive
same,Potency,[15],inactive
same,outcome,[16],inactive
same,Potency,[17],inactive
Cc1cccc(N(C)C(=S)Oc2ccc3c(c2)CCC3)c1,Potency,[1],inactive
same,Potency,[2],inactive
same,Potency,[3],inactive
same,Potency,[4],inactive
same,Potency,[5],inactive
same,outcome,[20],inactive
same,outcome,[7],inactive
same,Potency,[8],inactive
same,outcome,[9],inactive
same,Potency,[11],inactive
same,outcome,[12],inactive
same,outcome,[13],inactive
same,outcome,[14],inactive
same,Potency,[15],inactive
same,outcome,[16],inactive
same,Potency,[17],inactive
same,Potency,[18],inactive
CCOC(=O)c1ccc(I)cc1,Potency,[1],inactive
same,Potency,[2],inactive
same,Potency,[3],inactive
same,Potency,[4],inactive
same,Potency,[5],inactive
same,Potency,[6],inactive
same,outcome,[20],inactive
same,outcome,[7],inactive
same,outcome,[9],inactive
same,Potency,[11],inactive
same,outcome,[12],inactive
same,outcome,[13],inactive
same,outcome,[14],inactive
same,Potency,[15],inactive
same,outcome,[16],inactive
same,Potency,[17],inactive
C=COCC(C)C,Potency,[1],inactive
same,Potency,[2],inactive
same,Potency,[3],inactive
same,Potency,[4],inactive
same,Potency,[5],inactive
same,outcome,[20],inactive
same,outcome,[7],inactive
same,Potency,[8],inactive
same,outcome,[9],inactive
same,outcome,[10],inactive
same,outcome,[12],inactive
same,outcome,[13],inactive
same,Potency,[15],inactive
same,outcome,[16],inactive
same,Potency,[17],inactive
C[C@@H](O)[C@H]1C(=O)N2C(C(=O)O)=C([C@H]3CCCO3)S[C@H]12,Potency,[1],inactive
same,Potency,[2],inactive
same,Potency,[3],inactive
same,Potency,[4],inactive
same,Potency,[5],inactive
same,Potency,[6],inactive
same,outcome,[7],inactive
same,Potency,[8],inactive
same,outcome,[9],inactive
same,outcome,[10],inactive
same,outcome,[12],inactive
same,outcome,[13],inactive
same,outcome,[14],inactive
same,Potency,[15],inactive
same,Potency,[17],inactive
C[C@@H](O[C@H]1OCCN(Cc2n[nH]c(=O)[nH]2)[C@H]1c1ccc(F)cc1)c1cc(C(F)(F)F)cc(C(F)(F)F)c1,Potency,[1],29.8 µM (active)
same,Potency,[2],inactive
same,Potency,[3],23.7 µM (active)
same,Potency,[4],23.7 µM (active)
same,Potency,[5],inactive
same,outcome,[20],inactive
same,outcome,[7],inactive
same,Potency,[8],inactive
same,outcome,[9],inactive
same,outcome,[10],inactive
same,Potency,[11],inactive
same,outcome,[12],inactive
same,outcome,[13],inactive
same,outcome,[14],inactive
same,Potency,[15],inactive
same,outcome,[16],inactive
same,Potency,[17],inactive
CCC(C)COC(=O)CC(C)C (centres undefined),Potency,[1],inactive
same,Potency,[2],inactive
same,Potency,[3],inactive
same,Potency,[4],inactive
same,Potency,[5],inactive
same,outcome,[20],inactive
same,outcome,[7],inactive
same,Potency,[8],inactive
same,outcome,[9],inactive
same,outcome,[10],inactive
same,Potency,[11],inactive
same,outcome,[12],inactive
same,outcome,[13],inactive
same,Potency,[15],inactive
same,outcome,[16],inactive
same,Potency,[17],inactive
CC1(C)[C@@H](OC(=O)CCC(=O)O)CC[C@]2(C)[C@H]3C(=O)C=C4[C@@H]5C[C@@](C)(C(=O)O)CC[C@]5(C)CC[C@@]4(C)[C@]3(C)CC[C@@H]12,Potency,[1],inactive
same,Potency,[2],inactive
same,Potency,[3],inactive
same,Potency,[4],inactive
same,Potency,[5],inactive
same,Potency,[6],inactive
same,"fluorescence, % of fluorescein control",[7],-0.0594% [at 18.6 µM]
same,"fluorescence, % of triamterene",[8],0.0377% [at 18.6 µM]
same,"fluorescence, % of fluorescent control",[9],0.163% [at 18.6 µM]
same,"fluorescence, % of fluorescein",[10],-0.0149% [at 18.6 µM]
same,"fluorescence, % of fluorescent control",[11],-0.141% [at 18.6 µM]
same,activity change,[12],-0.0002% [at 18.6 µM]
same,"fluorescence, % of fluorescent control",[13],0.073% [at 18.6 µM]
same,"fluorescence, % of Rose Bengal",[14],0.105% [at 18.6 µM]
same,"fluorescence, % of fluorescent control",[15],0.0251% [at 18.6 µM]
same,"fluorescence, % of fluorescein control",[16],0.0091% [at 18.6 µM]
same,"fluorescence, % of fluorescent control",[17],-0.0128% [at 18.6 µM]
same,Potency,[19],inactive
C=C(C)C(=O)OCCCCCCCCCCCCC,Potency,[1],inactive
same,Potency,[2],inactive
same,Potency,[3],inactive
same,Potency,[4],inactive
same,Potency,[5],inactive
same,Potency,[6],inactive
same,outcome,[20],inactive
same,outcome,[7],inactive
same,outcome,[9],inactive
same,outcome,[10],inactive
same,Potency,[11],inactive
same,outcome,[12],inactive
same,outcome,[13],inactive
same,outcome,[14],inactive
same,Potency,[15],inactive
same,outcome,[16],inactive
same,Potency,[17],inactive
CO/N=C(/C(=O)N[C@@H]1C(=O)N2C(C(=O)O)=C(COC(N)=O)CS[C@H]12)c1ccco1,Potency,[1],inactive
same,Potency,[2],inactive
same,Potency,[3],inactive
same,Potency,[4],inactive
same,Potency,[5],inactive
same,Potency,[6],inactive
same,outcome,[20],inactive
same,outcome,[7],inactive
same,outcome,[9],inactive
same,Potency,[11],inactive
same,outcome,[12],inactive
same,outcome,[13],inactive
same,outcome,[14],inactive
same,Potency,[15],inactive
same,Potency,[17],inactive
same,Potency,[19],inactive
C=C1c2cccc(O)c2C(O)=C2C(=O)[C@]3(O)C(O)=C(C(N)=O)C(=O)[C@@H](N(C)C)[C@@H]3[C@@H](O)[C@H]12,Potency,[1],inactive
same,Potency,[2],inactive
same,Potency,[3],inactive
same,Potency,[4],inactive
same,Potency,[5],inactive
same,Potency,[6],inactive
same,"fluorescence, relative to Rose Bengal",[20],-0.284% [at 18.6 µM]
same,"fluorescence, % of fluorescein control",[7],-0.0181% [at 18.6 µM]
same,"fluorescence, % of fluorescent control",[9],0.604% [at 18.6 µM]
same,"fluorescence, % of fluorescein",[10],0.0422% [at 18.6 µM]
same,"fluorescence, % of fluorescent control",[11],1.43% [at 18.6 µM]
same,activity change,[12],-0.0974% [at 18.6 µM]
same,"fluorescence, % of fluorescent control",[13],0.464% [at 18.6 µM]
same,"fluorescence, % of Rose Bengal",[14],-0.515% [at 18.6 µM]
same,"fluorescence, % of fluorescent control",[15],1.61% [at 18.6 µM]
same,"fluorescence, % of fluorescein control",[16],-0.0019% [at 18.6 µM]
same,"fluorescence, % of fluorescent control",[17],1.19% [at 18.6 µM]
same,Potency,[18],inactive
same,Potency,[19],inactive
